Screens deposited in PubChem by several laboratories.
This is a sample that favours compounds with a hit; in the whole collection about 27% have one here.
CYP2C9 inhib – blockers of cytochrome P450 2C9 activity – biochemical, luminescence, ADME assay, primary screen. CYP2C9 Supersomes, luciferin-H conversion. P11712. 96,000 tested, 20% active. inhibition, % at 5 µM. AID 777, 2007;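 active means blocking of liver enzyme CYP2C9 beyond about 50% at 5 µM, limit read from the data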
CYP2C19 inhib – blockers of cytochrome P450 2C19 activity – biochemical, luminescence, ADME assay, primary screen | CYP2C19 Supersomes, luciferin-H EGE luminescence, 30 min | inhibition, % at 5 µM | 96,000 tested, 21% active | AID 778, 2007;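 active means CYP2C19 inhibition above a set limit at 5 µM in the primary screen, cut at about 50% in these data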;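 further: plate controls were negative control wells for no effect and 2.5 mM tranylcypromine positive control for full effect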
Target sequence (P33261 whole entry, looked up): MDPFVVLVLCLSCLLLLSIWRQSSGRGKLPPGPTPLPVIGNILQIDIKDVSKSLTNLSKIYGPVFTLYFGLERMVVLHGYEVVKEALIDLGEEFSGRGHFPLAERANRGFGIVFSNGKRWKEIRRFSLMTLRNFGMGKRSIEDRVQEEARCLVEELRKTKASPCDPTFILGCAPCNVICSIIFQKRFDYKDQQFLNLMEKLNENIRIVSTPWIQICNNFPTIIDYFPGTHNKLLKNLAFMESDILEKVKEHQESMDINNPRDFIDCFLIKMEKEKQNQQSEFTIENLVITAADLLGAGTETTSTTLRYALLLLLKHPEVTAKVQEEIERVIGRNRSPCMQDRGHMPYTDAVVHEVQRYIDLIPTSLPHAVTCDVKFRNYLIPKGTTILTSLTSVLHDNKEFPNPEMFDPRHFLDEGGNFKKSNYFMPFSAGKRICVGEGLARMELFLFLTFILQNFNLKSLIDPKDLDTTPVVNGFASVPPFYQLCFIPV
CYP2C19 activ – human CYP2C19 activators, primary screen, biochemical, luminescence; 96,000 tested, under 10 active; recombinant CYP2C19, luciferin-H EGE luminescence; stronger effect = higher value; 0 = fully inhibited enzyme, 1 = untreated enzyme; activation factor at 5 µM; Cytochrome P450 2C19 (Homo sapiens), P33261;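 active means activation factor of at least 2 at 5 µM in the primary screen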;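 further: 0 = wells with 2.5 mM tranylcypromine and 1 = vehicle-only wells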
Cav3 T inh – Cav3.2 calcium influx blockers – cell-based, Fluo-4 calcium fluorescence, FDSS, MLSMR library, primary screen; B-score at 10 µM; Voltage-dependent T-type calcium channel subunit alpha-1H (Homo sapiens), O95180; 100,000 tested, 4% active; Cav3.2-expressing cells; stronger effect = lower value;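 active means single-dose well whose peak fluorescence ratio is a statistical outlier from its plate by either plate-standardised score or position-corrected B-score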
CYP2C9 act – human CYP2C9 activators, primary screen, biochemical, luminescence. 96,000 tested, 1.4% active. activation factor at 5 µM. recombinant CYP2C9, luciferin-H conversion; stronger effect = higher value; factor 1 = untreated enzyme, 0 = blocked. Cytochrome P450 2C9 (Homo sapiens), P11712. AID 1024, 2008;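 active means activation factor of 2 or more for CYP2C9 at a 5 µM dose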;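 further: 0 = sulfaphenazole-blocked wells and 1 = vehicle-only wells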
An asterisk follows results filed as active; / = not tested or not shown.

SMILES	CYP2C9 inhib	CYP2C19 inhib	CYP2C19 activ	Cav3 T inh	CYP2C9 act
Cc1nn(C)c(C)c1S(=O)(=O)N1CCCC(C(=O)N2CCN(c3ccccc3)CC2)C1 (stereo not drawn)	40	58*	0.4	/	0.6
COC(=O)c1sccc1NC(=O)C12CC3CC(CC(C3)C1)C2	/	/	/	0.28	/
Cc1ccccc1-c1nc2ccccc2c(=O)n1/N=C/c1ccccc1[N+](=O)[O-]	10	9	0.9	-1.9	0.9
COc1ccccc1/C=C1\S/C(=N/NC(=O)c2cccc(Br)c2)NC1=O	3	5	0.9	-4.2*	1
COCCSc1nnc(NS(=O)(=O)Cc2ccccc2)s1	68*	6	0.9	-0.35	0.3
O=C(c1ccccc1-c1nc(-c2ccccc2)no1)N1CCCC1	/	/	/	0.19	/
CCOC(=O)N1C2=NC(C(=O)OC)=C(C(=O)OC)[C@@H]3N(C)c4ccccc4[C@]23C[C@H]1C(=O)OC	/	/	/	0.39	/
COC(=O)/C=C1/N/C(=N\c2nc(C)cc(C)n2)N(c2ccc(C)c(C)c2)C1=O	28	0	1	2.3	0.7
C=CCn1c(Cc2cccs2)nnc1SCC(=O)Nc1ccc(OC)c(OC)c1	9	16	0.8	0.19	0.9
COC(C[C@H](O)C[C@H](O)COCc1ccccc1)OC	/	/	/	-0.18	/
O=C(NCc1ccccc1Cl)C1CCN(C(=O)c2sccc2-n2cccc2)CC1	25	61*	0.4	-0.02	0.8
CCOc1ccccc1NC(=O)CC1NCCNC1=O (stereo not drawn)	-14	15	0.8	0.6	1.1
O=C(CSc1nc(-c2ccc(F)cc2)cs1)N1CCN(C(=O)c2ccco2)CC1	-30	76*	0.2	-1.2	1.3
O=C1CC2(CCCCC2)Oc2ccc(Cl)cc21	/	/	/	0.97	/
Cc1c(C(=O)OCCOC(C)C)[nH]c2c1C(=O)CC(C)(C)C2	70*	58*	0.4	0.078	0.3
Cc1ccc(S(=O)(=O)N[C@H](C(=O)OCn2nnc3ccccc3c2=O)C(C)C)cc1	34	9	0.9	-3.8*	0.7
O=C(CCl)Nc1ccc(Oc2cnc3ccccc3n2)cc1	-76	35	0.7	1.1	1.8
COc1cccc(-c2cc(=O)c3cc(NC(=O)c4ccc(N(C)C)cc4)ccc3[nH]2)c1	/	/	/	0.024	/
COc1ccc2c(c1)CCc1c(C(=O)NCCc3ccc(OC)c(OC)c3)noc1-2	54*	33	0.7	1.3	0.5
COC(=O)COc1ccc(=O)n(-c2ccccc2)n1	23	63*	0.4	0.11	0.8
O=C(CC1(C(F)(F)F)OCCO1)Nc1ccc2c(c1)OCO2	8	94*	0.1	-1.2	0.9
COc1ccc(CCNC(=O)c2cc3c(=O)n4cccc(C)c4nc3n(Cc3ccncc3)c2=N)cc1	87*	90*	0.1	/	0.1
C=C(C)c1nc(N)nc(N)n1	3	-2	1	1.1	1
Cc1ccc(C)c(S(=O)(=O)NC(CCC(N)=O)C(=O)O)c1 (stereo not drawn)	-19	-18	1.2	0.48	1.2
CCCC(=O)Nc1ccc2c(c1)nc(CN1CCCCC1)n2C	7	-1	1	0.81	0.9
SMILES	CYP2C9 inhib	CYP2C19 inhib	CYP2C19 activ	Cav3 T inh	CYP2C9 act
CC(=O)c1nc2ccccc2n1S(=O)(=O)c1ccc(C)cc1	-5	0	1	-0.41	1.1
O=C(CCn1c(=O)c2ccccc2n(CC(=O)NC2CCCC2)c1=O)NCCc1ccc(Cl)cc1	69*	55*	0.5	0.51	0.3
Cn1c(CSc2ccccc2)c(C#N)c2ccccc21	-26	75*	0.2	-2.2	1.3
COc1cccc(OC)c1C(=O)Nc1cc(Cl)ccc1N1CCOCC1	62*	41	0.6	-0.21	0.4
Cc1ccc2c(CSc3nc4nc(C)cc(C)n4n3)cc(=O)oc2c1	18	47	0.5	2.4	0.8
O=C(C1CCCCN1S(=O)(=O)c1ccc(F)cc1)N1CCN(c2ccccc2F)CC1 (stereo not drawn)	36	39	0.6	-0.34	0.6
COc1ccc(N(CC(=O)NCc2ccco2)S(C)(=O)=O)cc1	19	46	0.5	0.42	0.8
Cc1nc(Oc2cccc(Cl)c2)c2oc3ccccc3c2n1	3	-4	1	-1	1
Brc1ccccc1C1=Nn2c(nnc2-c2ccccc2)SC1	62*	90*	0.1	-0.66	0.4
CCOc1ccccc1-c1nc(-c2ccc(NC(=O)Cc3ccccc3OC)cc2)no1	-104	52*	0.5	-3.8	2*
CC(=O)/C(=N/Nc1cccc(Cl)c1)N1CCOCC1	65*	72*	0.3	-0.16	0.4
COc1cccc(C2OC(=O)c3ccccc3N2C(C)=O)c1OC(C)=O (stereo not drawn)	14	27	0.7	0.34	0.9
O=C1CN(C(=O)c2ccc(Br)o2)C(c2ccccc2)c2cc(Br)ccc2N1 (stereo not drawn)	100*	96*	0	/	0
COC(=O)c1ccccc1NC(=O)c1cc(C2CC2)on1	-87	-11	1.1	-1	1.9
CCSc1ccc2nnc(-c3cccc(F)c3)n2n1	20	20	0.8	-0.82	0.8
O=C(Nc1ccc(S(=O)(=O)Nc2ccccc2)cc1)C1COc2ccccc2O1 (stereo not drawn)	/	/	/	-3.8*	/
Cc1ccc(NCc2nnc(SCC(=O)NCc3ccco3)n2CC2CCCO2)c(C)c1 (stereo not drawn)	-8	5	0.9	1.5	1.1
CCc1ccc2[nH]c(O)c(N=Nc3nc(-c4ccccc4)cs3)c2c1	12	12	0.9	-0.31	0.9
Cc1occc1-c1nnc(SCC(=O)Nc2nccs2)n1Cc1ccco1	55*	72*	0.3	-0.92	0.5
CCSc1cc(C)nc2ncnn12	28	10	0.9	0.082	0.7
CCC1(C)Cc2c(sc3nnn(CC(=O)Nc4ccccc4C)c(=O)c23)CO1 (stereo not drawn)	50	84*	0.2	-0.8	0.5
O=C(c1ccco1)N1CCN(/C(=N/S(=O)(=O)c2cccs2)c2ccccc2Cl)CC1	37	36	0.6	1.2	0.6
COc1cc(-c2c(C#N)c(N)nc3c2c(C)nn3-c2ccc(C)c(C)c2)cc(OC)c1OC	26	6	0.9	-4.8*	0.7
Cc1ccc2c(c1)c1c(n2CC(O)Cn2nc(C)c(Br)c2C)CCCC1 (stereo not drawn)	72*	64*	0.4	-1.2	0.3
Cc1c(C(=O)Nc2ccccc2)oc2c1C(=O)CC(C)(C)C2	29	-1	1	-0.097	0.7
O=S(=O)(c1cccc(-c2cn3cccnc3n2)c1)N1CCCCCC1	32	47	0.5	-0.63	0.7
COCC(=O)Nc1nc(-c2ccc(C)cc2)c(C)s1	/	/	/	0.56	/
O=C(Oc1ccc(Br)cc1)c1cncc(Br)c1	4	3	1	0.0022	1
